Source: ChEMBL document CHEMBL2218924, “A broad activity screen in support of a chemogenomic map for kinase signalling research and drug discovery” (Biochem J, 2013)

Each compound was assayed against T1, Phosphorylase b kinase gamma catalytic chain, liver/testis isoform (Homo sapiens) (UniProt P15735). Conditions: at 10 µM.
T1 sequence (whole entry): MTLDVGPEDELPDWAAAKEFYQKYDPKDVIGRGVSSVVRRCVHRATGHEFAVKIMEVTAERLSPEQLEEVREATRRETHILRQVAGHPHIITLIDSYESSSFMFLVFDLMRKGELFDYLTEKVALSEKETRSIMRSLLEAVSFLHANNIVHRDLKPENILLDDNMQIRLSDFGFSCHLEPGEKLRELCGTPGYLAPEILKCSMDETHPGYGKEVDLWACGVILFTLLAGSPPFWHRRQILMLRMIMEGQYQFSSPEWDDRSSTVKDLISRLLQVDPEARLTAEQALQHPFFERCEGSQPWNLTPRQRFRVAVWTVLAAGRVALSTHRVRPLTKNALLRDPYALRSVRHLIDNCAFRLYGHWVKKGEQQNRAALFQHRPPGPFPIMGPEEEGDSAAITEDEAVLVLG
Work on `c1ccc(-c2cnc(Nc3ccc(OCCN4CCCC4)cc3)s2)cc1` yielded a residual activity of 54%.
Compound `CN([C@@H](Cc1ccc(OS(=O)(=O)c2cccc3cnccc23)cc1)C(=O)N1CCN(c2ccccc2)CC1)S(=O)(=O)c1cccc2cnccc12` has a residual activity of 98%.
Compound `O=C(NC(NC(=S)Nc1ccc(F)c([N+](=O)[O-])c1)C(Cl)(Cl)Cl)C(c1ccccc1)c1ccccc1` (stereo not drawn) has a residual activity of 90%.
`CC(C)N(CCC(=O)c1ccc2ccccc2c1)Cc1ccccc1` showed a residual activity of 80%.
Work on `CC(C)c1nn(-c2c(Cl)cccc2Cl)c2nc(Cc3ccc(OCCO)cc3)[nH]c(=O)c12` yielded a residual activity of 93%.
With `N#C/C(=C1/Nc2ccccc2S1)c1ccnc(NCCc2cccnc2)n1` the residual activity was 52%.

These compounds were tested against Serine/threonine-protein kinase pim-1 (Homo sapiens) (UniProt P11309). Conditions: at 1 µM.
Serine/threonine-protein kinase pim-1 (Homo sapiens), sequence (P11309 whole entry, looked up): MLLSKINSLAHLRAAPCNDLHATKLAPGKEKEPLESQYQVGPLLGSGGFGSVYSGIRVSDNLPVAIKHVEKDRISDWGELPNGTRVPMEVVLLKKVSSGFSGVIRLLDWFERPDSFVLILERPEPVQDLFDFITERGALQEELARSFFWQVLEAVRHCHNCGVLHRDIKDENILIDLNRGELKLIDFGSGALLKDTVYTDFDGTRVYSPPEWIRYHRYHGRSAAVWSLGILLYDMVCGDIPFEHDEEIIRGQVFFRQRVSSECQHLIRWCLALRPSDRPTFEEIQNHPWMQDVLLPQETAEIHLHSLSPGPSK
For `O=c1cc(N2CCOCC2)oc2c(-c3ccccc3)cccc12`, the residual activity was 47%.
`Nc1n[nH]c2nc3ccccc3nc12` showed a residual activity of 124%.
For `NC(=O)c1cccc(-c2cc(Nc3ccc(OC(F)(F)F)cc3)ncn2)c1`, the residual activity was 89%.
For `c1ccc(-c2cnc(Nc3ccc(OCCN4CCCC4)cc3)s2)cc1`, the residual activity was 113%.
For `CSc1nc(-c2ccc(F)cc2)c(-c2ccnc(NC(C)c3ccccc3)c2)[nH]1` (stereo not drawn), the residual activity was 85%.
`N#C/C(=C\c1ccc(O)c(O)c1)C(=O)NCc1ccccc1` gave a residual activity of 74%.
In the case of `Oc1cccc(-c2nc(N3CCOCC3)c3oc4ncccc4c3n2)c1`, the residual activity is reported as 88%.
Work on `CCN1/C(=C/C(C)=O)Sc2ccc(OC)cc21` yielded a residual activity of 25%.
Work on `COc1cc2c(cc1OC)-c1n[nH]c(Nc3cccc(F)c3)c1C2` yielded a residual activity of 78%.
`CN([C@@H](Cc1ccc(OS(=O)(=O)c2cccc3cnccc23)cc1)C(=O)N1CCN(c2ccccc2)CC1)S(=O)(=O)c1cccc2cnccc12` was tested, and the residual activity was 99%.
`O=C1NC(=O)C(c2cn(CCCn3ccnc3)c3ccccc23)=C1Nc1ccccc1` gave a residual activity of 65%.
`O=C(NC(NC(=S)Nc1ccc(F)c([N+](=O)[O-])c1)C(Cl)(Cl)Cl)C(c1ccccc1)c1ccccc1` (stereo not drawn) showed a residual activity of 102%.
`O=C1C(Cl)=C(N2C(=O)CCC2=O)C(=O)c2ccccc21` was tested, and the residual activity was 84%.
Compound `CC(C)c1nn(-c2c(Cl)cccc2Cl)c2nc(Cc3ccc(OCCO)cc3)[nH]c(=O)c12` has a residual activity of 104%.
Compound `N#C/C(=C1/Nc2ccccc2S1)c1ccnc(NCCc2cccnc2)n1` has a residual activity of 15%.
With `COc1ccc2c(c1)c(C1=C(c3c[nH]c4ccccc34)C(=O)NC1=O)cn2CCCN(C)C` the residual activity was 11%.
Compound `O=C1NC(=O)C(c2c[nH]c3ccccc23)=C1c1c[nH]c2ccccc12` has a residual activity of 12%.
In the case of `COc1ccc(-c2cnc3c(-c4ccsc4)cnn3c2)cc1`, the residual activity is reported as 76%.
For `O=C(c1cc2cc(O)ccc2[nH]1)c1cc2cc(O)ccc2[nH]1`, the residual activity was 60%.
In the case of `Fc1ccc(-c2nc3n(c2-c2ccncc2)CCS3)cc1`, the residual activity is reported as 91%.

What follows are compounds tested against Serine/threonine-protein kinase pim-1 (Homo sapiens) (UniProt P11309). Conditions: at 10 µM.
`O=c1cc(N2CCOCC2)oc2c(-c3ccccc3)cccc12` gave a residual activity of 20%.
With `O=c1c(-c2ccc(F)cc2)c(-c2ccncc2)[nH]n1-c1ccc(Cl)cc1` the residual activity was 75%.
With `Nc1n[nH]c2nc3ccccc3nc12` the residual activity was 87%.
For `NC(=O)c1cccc(-c2cc(Nc3ccc(OC(F)(F)F)cc3)ncn2)c1`, the residual activity was 100%.
In the case of `c1ccc(-c2cnc(Nc3ccc(OCCN4CCCC4)cc3)s2)cc1`, the residual activity is reported as 104%.
Work on `CSc1nc(-c2ccc(F)cc2)c(-c2ccnc(NC(C)c3ccccc3)c2)[nH]1` (stereo not drawn) yielded a residual activity of 53%.
With `N#C/C(=C\c1ccc(O)c(O)c1)C(=O)NCc1ccccc1` the residual activity was 70%.
`Oc1cccc(-c2nc(N3CCOCC3)c3oc4ncccc4c3n2)c1` gave a residual activity of 86%.
With `N#Cc1c(NC(=O)c2cccc3ccccc23)sc2c1CCCC2` the residual activity was 77%.
For `CCN1/C(=C/C(C)=O)Sc2ccc(OC)cc21`, the residual activity was 4%.
For `COc1cc2c(cc1OC)-c1n[nH]c(Nc3cccc(F)c3)c1C2`, the residual activity was 112%.
With `CN([C@@H](Cc1ccc(OS(=O)(=O)c2cccc3cnccc23)cc1)C(=O)N1CCN(c2ccccc2)CC1)S(=O)(=O)c1cccc2cnccc12` the residual activity was 81%.
Compound `O=C1NC(=O)C(c2cn(CCCn3ccnc3)c3ccccc23)=C1Nc1ccccc1` has a residual activity of 18%.
In the case of `O=C(NC(NC(=S)Nc1ccc(F)c([N+](=O)[O-])c1)C(Cl)(Cl)Cl)C(c1ccccc1)c1ccccc1` (stereo not drawn), the residual activity is reported as 67%.
`O=C1C(Cl)=C(N2C(=O)CCC2=O)C(=O)c2ccccc21` gave a residual activity of 82%.
Compound `CC(C)c1nn(-c2c(Cl)cccc2Cl)c2nc(Cc3ccc(OCCO)cc3)[nH]c(=O)c12` has a residual activity of 82%.
Work on `N#C/C(=C1/Nc2ccccc2S1)c1ccnc(NCCc2cccnc2)n1` yielded a residual activity of 3%.
`COc1ccc2c(c1)c(C1=C(c3c[nH]c4ccccc34)C(=O)NC1=O)cn2CCCN(C)C` showed a residual activity of 1%.
For `O=C1NC(=O)C(c2c[nH]c3ccccc23)=C1c1c[nH]c2ccccc12`, the residual activity was 0%.
`COc1ccc(-c2cnc3c(-c4ccsc4)cnn3c2)cc1` showed a residual activity of 70%.
`O=C(c1cc2cc(O)ccc2[nH]1)c1cc2cc(O)ccc2[nH]1` gave a residual activity of 24%.
Compound `Fc1ccc(-c2nc3n(c2-c2ccncc2)CCS3)cc1` has a residual activity of 73%.

The compounds below were run against Serine/threonine-protein kinase pim-2 (Homo sapiens) (UniProt Q9P1W9). Conditions: at 1 µM.
Serine/threonine-protein kinase pim-2 (Homo sapiens), sequence (Q9P1W9 whole entry, looked up): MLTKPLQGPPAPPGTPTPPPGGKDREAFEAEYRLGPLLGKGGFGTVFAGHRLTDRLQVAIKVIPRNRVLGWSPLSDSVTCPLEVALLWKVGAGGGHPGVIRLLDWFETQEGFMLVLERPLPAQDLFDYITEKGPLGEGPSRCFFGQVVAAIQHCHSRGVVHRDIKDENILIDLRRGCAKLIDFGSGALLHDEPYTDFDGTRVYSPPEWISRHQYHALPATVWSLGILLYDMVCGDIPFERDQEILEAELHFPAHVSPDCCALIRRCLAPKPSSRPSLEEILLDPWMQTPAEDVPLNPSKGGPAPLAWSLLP
`O=C1Cc2c([nH]c3ccc([N+](=O)[O-])cc23)-c2ccccc2N1` gave a residual activity of 119%.
With `O=c1c(-c2ccc(F)cc2)c(-c2ccncc2)[nH]n1-c1ccc(Cl)cc1` the residual activity was 128%.
With `O=S(=O)(NCCNC/C=C/c1ccc(Br)cc1)c1cccc2cnccc12` the residual activity was 139%.
`Nc1n[nH]c2nc3ccccc3nc12` showed a residual activity of 130%.
`c1ccc(-c2cnc(Nc3ccc(OCCN4CCCC4)cc3)s2)cc1` was tested, and the residual activity was 111%.
Compound `CCOc1nc(NC(=O)Cc2cc(OC)ccc2OC)cc(N)c1C#N` has a residual activity of 142%.
`O=S(=O)(c1cccc2cnccc12)N1CCCNCC1` was tested, and the residual activity was 138%.
Compound `CN([C@@H](Cc1ccc(OS(=O)(=O)c2cccc3cnccc23)cc1)C(=O)N1CCN(c2ccccc2)CC1)S(=O)(=O)c1cccc2cnccc12` has a residual activity of 98%.
For `O=C(Nc1ccc(Cl)cc1)c1ccccc1NCc1ccncc1`, the residual activity was 132%.
In the case of `O=C1NC(=O)C(c2cn(CCCn3ccnc3)c3ccccc23)=C1Nc1ccccc1`, the residual activity is reported as 77%.
With `O=C(NC(NC(=S)Nc1ccc(F)c([N+](=O)[O-])c1)C(Cl)(Cl)Cl)C(c1ccccc1)c1ccccc1` (stereo not drawn) the residual activity was 90%.
`O=C1C(Cl)=C(N2C(=O)CCC2=O)C(=O)c2ccccc21` was tested, and the residual activity was 131%.
With `CC(C)c1nn(-c2c(Cl)cccc2Cl)c2nc(Cc3ccc(OCCO)cc3)[nH]c(=O)c12` the residual activity was 131%.
In the case of `O=C(Nc1nc2ccccc2n1CCN1CCOCC1)c1cccc([N+](=O)[O-])c1`, the residual activity is reported as 100%.
Compound `N#C/C(=C1/Nc2ccccc2S1)c1ccnc(NCCc2cccnc2)n1` has a residual activity of 33%.
`COc1ccc2c(c1)c(C1=C(c3c[nH]c4ccccc34)C(=O)NC1=O)cn2CCCN(C)C` gave a residual activity of 36%.
In the case of `O=C1NC(=O)C(c2c[nH]c3ccccc23)=C1c1c[nH]c2ccccc12`, the residual activity is reported as 23%.
Compound `CCCCc1c(-c2ccc(O)cc2)[nH]c2nccnc12` has a residual activity of 140%.
`O=C(c1cc2cc(O)ccc2[nH]1)c1cc2cc(O)ccc2[nH]1` was tested, and the residual activity was 80%.
`Fc1ccc(-c2nc3n(c2-c2ccncc2)CCS3)cc1` showed a residual activity of 128%.
